For some of these results: Entries with a potency or affinity are not part of this list.
Experiments:
Set-up in all cases: scale not given: direction of the effect not stated beside the values
[1] = target: Protein translocase subunit SecA (Escherichia coli (strain K12)) (UniProt P10408); test: Assay to Identify E. coli SecA ATPase Inhibitors; assay type: functional; conditions: 30 µM
[2] = target: T1, Ubiquitin-activating enzyme e1, putative (Leishmania donovani (strain BPK282A1)) (UniProt E9BSI1); test: Leishmania donovani Ubiquitin Activating Enzyme (LdE1); assay type: functional; conditions: 30 µM
T1 sequence (whole entry): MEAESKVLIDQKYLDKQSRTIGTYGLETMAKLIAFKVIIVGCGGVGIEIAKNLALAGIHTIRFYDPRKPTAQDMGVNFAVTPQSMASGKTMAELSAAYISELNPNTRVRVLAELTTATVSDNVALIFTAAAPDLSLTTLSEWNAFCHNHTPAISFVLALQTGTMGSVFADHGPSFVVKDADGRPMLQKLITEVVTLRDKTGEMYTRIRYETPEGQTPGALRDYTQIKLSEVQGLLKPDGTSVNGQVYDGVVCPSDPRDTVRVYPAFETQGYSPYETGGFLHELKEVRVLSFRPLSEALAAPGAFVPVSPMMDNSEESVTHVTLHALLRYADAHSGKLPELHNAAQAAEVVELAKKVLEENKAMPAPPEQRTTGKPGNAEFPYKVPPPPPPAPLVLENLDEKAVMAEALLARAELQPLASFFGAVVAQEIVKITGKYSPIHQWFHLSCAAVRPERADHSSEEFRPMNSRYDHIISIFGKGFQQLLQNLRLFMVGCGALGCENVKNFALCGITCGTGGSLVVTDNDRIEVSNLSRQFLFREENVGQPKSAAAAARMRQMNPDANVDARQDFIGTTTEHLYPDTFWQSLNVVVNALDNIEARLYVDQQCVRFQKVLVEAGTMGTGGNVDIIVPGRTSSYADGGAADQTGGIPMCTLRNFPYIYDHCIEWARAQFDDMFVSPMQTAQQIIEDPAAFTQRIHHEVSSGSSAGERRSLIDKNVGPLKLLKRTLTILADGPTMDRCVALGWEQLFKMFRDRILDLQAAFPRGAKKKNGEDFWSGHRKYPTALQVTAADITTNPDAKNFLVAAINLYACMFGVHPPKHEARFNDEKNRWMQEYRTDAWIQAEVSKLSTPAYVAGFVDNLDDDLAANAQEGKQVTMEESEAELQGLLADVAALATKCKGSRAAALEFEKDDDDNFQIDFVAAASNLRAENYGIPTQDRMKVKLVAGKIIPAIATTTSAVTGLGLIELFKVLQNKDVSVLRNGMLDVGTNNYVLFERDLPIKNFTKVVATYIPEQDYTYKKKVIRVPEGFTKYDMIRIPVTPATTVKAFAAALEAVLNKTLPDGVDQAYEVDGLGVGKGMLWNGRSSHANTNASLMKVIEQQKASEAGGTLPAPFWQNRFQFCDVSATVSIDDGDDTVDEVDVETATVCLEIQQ

[3] = target: AMP-activated protein kinase, AMPK (Homo sapiens) (UniProt P54646+O43741+P54619+Q9UGJ0+Q9Y478+Q13131+Q9UGI9); test: AMP-dependent Kinase enzyme assay. An in vitro enzyme assay that detects ADP turnover that is directly proportional to AMPK activity. This uses naive AMPK that is activated during the assay with MK-8722; assay type: functional; conditions: 30 µM
[4] = target: Sialic acid-binding Ig-like lectin 9 (Homo sapiens) (UniProt Q9Y336); test: Hs-Siglec9 ALPHAscreen SOP 20170721; conditions: 10 µM
Chain of Sialic acid-binding Ig-like lectin 9 (Homo sapiens) (Q9Y336 whole entry): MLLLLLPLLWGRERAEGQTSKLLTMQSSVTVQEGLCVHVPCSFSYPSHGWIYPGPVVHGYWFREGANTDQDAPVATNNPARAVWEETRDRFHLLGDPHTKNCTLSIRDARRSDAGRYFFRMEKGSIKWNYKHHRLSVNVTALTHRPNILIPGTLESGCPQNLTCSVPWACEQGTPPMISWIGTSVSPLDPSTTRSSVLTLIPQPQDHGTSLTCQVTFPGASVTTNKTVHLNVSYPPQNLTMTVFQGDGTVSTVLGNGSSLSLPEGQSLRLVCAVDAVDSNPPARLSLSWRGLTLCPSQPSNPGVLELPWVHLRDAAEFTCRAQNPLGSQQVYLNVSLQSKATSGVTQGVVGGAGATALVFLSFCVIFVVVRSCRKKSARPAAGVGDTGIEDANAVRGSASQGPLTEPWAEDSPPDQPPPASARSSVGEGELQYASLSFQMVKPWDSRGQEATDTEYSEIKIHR

Trypanosoma cruzi = test: Trypanosoma cruzi phosphomannomutase and mannose-1-phosphate guanylyltransferase assay; assay type: functional; conditions: 10 µM
[5] = target: T2, Arginase-2, mitochondrial (Homo sapiens) (UniProt P78540); test: in vitro enzyme assay to detect the production of urea directly proportional to the activity of Arginase II; assay type: functional; conditions: 33.3 µM; further: in the data most compounds retested in dose-response had high values
T2 sequence (whole entry): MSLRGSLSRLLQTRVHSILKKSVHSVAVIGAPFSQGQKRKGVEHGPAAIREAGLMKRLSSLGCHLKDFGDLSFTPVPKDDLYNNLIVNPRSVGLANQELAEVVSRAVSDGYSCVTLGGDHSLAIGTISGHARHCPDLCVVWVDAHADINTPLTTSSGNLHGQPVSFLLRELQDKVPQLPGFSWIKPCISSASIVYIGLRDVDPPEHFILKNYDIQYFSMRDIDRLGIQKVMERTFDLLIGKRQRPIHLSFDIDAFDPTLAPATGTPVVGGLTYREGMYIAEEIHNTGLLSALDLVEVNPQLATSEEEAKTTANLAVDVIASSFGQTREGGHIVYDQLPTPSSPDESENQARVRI

[6] = target: T3, Proteasome subunit beta (Trypanosoma cruzi) (UniProt O96673); test: Trypanosoma cruzi proteasome chymotrypsin-like activity (TcProtChymo) assay.; further: in the data most compounds retested in dose-response had high values; assay type: functional; conditions: 9.37 µM
T3 sequence (whole entry): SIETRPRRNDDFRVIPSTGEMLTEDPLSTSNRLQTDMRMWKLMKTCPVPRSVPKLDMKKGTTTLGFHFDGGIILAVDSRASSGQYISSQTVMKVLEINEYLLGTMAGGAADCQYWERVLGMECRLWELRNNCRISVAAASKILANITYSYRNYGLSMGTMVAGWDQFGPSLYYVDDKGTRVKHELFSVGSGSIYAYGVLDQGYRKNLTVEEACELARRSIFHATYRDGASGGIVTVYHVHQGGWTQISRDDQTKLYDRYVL

Homo sapiens = organism: Homo sapiens; test: To identify inhibition of the IFN signalling (Jak-Stat) pathway via expression of an eGFP reporter gene under the control of an IFN-stimulated response element (ISRE) containing MxA promoter.; assay type: functional; conditions: 30 µM
[7] = target: T4, Tyrosyl-tRNA synthetase, putative (Trypanosoma cruzi (strain CL Brener)) (UniProt Q4DSP6); test: Trypanosoma cruzi tyrosyl tRNA synthetase (TcYRS) _High Tyrosine SOP; assay type: functional; conditions: 30 µM; further: in the data most compounds retested in dose-response had high values
T4 sequence (whole entry): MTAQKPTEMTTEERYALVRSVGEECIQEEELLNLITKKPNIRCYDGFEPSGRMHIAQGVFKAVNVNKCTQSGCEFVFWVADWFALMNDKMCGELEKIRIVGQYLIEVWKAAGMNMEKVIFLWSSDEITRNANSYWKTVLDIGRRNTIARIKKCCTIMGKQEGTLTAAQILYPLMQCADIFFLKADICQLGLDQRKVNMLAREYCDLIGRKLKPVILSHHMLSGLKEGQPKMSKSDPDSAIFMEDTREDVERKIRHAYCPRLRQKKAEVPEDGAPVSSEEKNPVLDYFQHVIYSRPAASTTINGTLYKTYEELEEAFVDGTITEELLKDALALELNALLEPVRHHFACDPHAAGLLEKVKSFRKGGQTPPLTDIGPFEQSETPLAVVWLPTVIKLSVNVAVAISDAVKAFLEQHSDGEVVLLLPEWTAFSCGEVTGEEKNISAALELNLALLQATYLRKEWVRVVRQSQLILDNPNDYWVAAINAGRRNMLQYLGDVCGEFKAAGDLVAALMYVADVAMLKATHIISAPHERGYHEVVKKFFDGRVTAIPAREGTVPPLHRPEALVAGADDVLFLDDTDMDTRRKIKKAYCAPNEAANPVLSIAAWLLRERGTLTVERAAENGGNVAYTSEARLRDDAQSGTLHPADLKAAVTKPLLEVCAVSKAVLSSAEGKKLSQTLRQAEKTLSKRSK

[8] = target: T4, Tyrosyl-tRNA synthetase, putative (Trypanosoma cruzi (strain CL Brener)); test: Trypanosoma cruzi tyrosyl tRNA synthetase (TcYRS) SOP; assay type: functional; conditions: 30 µM
[9] = target: Chromo domain-containing protein 1 (Saccharomyces cerevisiae (strain ATCC 204508 / S288c) (Baker's yeast)) (UniProt P32657); test: ScCHD-1 Enzyme Inhibition Assay; assay type: functional; conditions: 30 µM; further: in the data most compounds retested in dose-response had high values
Chain of Chromo domain-containing protein 1 (Saccharomyces cerevisiae (strain ATCC 204508 / S288c) (Baker's yeast)) (P32657 whole entry, the tested form may be a part): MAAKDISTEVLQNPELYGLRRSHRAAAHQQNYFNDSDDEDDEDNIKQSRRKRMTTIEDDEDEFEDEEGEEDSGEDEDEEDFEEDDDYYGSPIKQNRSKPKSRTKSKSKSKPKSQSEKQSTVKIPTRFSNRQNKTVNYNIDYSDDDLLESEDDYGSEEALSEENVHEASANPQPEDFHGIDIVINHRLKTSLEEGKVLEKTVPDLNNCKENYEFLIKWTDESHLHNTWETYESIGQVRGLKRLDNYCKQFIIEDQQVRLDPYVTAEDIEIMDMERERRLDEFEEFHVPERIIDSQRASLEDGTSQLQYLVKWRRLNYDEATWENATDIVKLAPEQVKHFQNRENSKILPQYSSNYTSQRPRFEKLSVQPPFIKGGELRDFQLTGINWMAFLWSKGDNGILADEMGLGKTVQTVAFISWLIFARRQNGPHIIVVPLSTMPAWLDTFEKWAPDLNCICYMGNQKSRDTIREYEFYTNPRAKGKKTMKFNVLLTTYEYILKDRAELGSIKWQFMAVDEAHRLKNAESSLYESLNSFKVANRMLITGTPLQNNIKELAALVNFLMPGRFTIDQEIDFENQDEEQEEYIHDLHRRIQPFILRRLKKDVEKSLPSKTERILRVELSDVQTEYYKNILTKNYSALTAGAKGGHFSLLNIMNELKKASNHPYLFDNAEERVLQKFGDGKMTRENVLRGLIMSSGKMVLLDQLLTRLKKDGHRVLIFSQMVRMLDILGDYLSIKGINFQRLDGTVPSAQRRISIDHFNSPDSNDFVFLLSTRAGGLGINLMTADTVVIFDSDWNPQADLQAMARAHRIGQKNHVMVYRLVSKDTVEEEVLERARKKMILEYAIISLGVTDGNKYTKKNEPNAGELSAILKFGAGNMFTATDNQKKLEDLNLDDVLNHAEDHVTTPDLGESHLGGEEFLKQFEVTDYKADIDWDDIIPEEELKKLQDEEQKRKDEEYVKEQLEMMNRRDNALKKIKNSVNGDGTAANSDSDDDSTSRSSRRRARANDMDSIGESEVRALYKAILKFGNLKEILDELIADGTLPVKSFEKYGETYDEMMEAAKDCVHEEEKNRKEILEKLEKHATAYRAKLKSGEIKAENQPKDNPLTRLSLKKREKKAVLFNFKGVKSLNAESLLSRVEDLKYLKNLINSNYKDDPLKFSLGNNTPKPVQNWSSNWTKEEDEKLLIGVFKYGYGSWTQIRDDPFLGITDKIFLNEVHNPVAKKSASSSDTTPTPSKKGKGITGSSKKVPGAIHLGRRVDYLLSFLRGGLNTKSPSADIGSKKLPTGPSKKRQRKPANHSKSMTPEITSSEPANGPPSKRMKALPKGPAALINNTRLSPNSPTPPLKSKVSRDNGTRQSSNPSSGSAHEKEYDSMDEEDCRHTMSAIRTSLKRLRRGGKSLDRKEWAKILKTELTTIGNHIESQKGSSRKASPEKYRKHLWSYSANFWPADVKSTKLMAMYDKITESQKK

Chain of Protein translocase subunit SecA (Escherichia coli (strain K12)) (P10408 whole entry): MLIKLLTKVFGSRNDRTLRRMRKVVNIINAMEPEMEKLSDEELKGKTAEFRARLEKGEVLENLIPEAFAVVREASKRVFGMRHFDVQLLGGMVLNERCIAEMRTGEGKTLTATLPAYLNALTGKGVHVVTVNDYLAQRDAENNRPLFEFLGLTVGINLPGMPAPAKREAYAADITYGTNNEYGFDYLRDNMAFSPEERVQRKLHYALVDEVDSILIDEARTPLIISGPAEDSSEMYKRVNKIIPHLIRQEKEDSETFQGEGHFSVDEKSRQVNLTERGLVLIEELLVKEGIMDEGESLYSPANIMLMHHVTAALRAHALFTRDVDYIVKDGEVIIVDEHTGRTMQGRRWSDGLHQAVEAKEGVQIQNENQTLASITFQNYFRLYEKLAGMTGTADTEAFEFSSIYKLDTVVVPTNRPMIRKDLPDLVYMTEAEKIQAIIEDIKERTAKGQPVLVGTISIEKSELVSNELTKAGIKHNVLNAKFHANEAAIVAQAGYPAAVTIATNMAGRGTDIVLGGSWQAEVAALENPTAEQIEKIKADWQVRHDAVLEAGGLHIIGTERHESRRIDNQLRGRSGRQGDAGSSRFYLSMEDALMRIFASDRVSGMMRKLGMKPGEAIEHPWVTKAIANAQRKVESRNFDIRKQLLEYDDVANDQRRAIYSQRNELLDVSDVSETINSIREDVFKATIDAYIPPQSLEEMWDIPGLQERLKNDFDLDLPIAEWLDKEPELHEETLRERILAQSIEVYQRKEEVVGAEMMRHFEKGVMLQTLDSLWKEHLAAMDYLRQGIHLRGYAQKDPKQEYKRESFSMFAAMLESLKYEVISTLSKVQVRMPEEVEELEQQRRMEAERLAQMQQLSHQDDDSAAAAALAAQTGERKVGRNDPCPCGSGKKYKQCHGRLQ

Row | Compound | Percent Effect [1] | Percent Effect [2] | Percent Effect [3] | Percent Effect [4] | Percent Effect (Trypanosoma cruzi) | Percent Effect [5] | Percent Effect [6] | Percent Effect (Homo sapiens) | Percent Effect [7] | Percent Effect [8] | Percent Effect [9]
1 | CCCN(C)C(=O)c1ccc2c(c1)[nH]c(=O)n2CCOCC | -5.32% | 2.7% | -7.14% | 42% | 8.11% | 2.38% | 9.65% | -3.55% | 2.65% | 17.1% | -9.7%
2 | CCc1cc(NCc2ccccc2CN2CCCC2)n2ncnc2n1 | -5.91% | 0% | -0.284% | -9.79% | -4.38% | 5.92% | 17.4% | -22.7% | 3.19% | -2.6% | -5.77%
3 | Cc1nc(CN2CCn3cc(CNC(=O)C4CCC4)nc3C2)cs1 | -1.94% | 13.3% | -0.557% | 6.49% | 4.63% | -45.3% | 24.1% | -2.13% | 9.38% | 27.5% | -8.63%
4 | COc1cc(C(=O)NC(CC(=O)O)c2cccs2)cc(Cl)c1OC (stereo unspecified) | -3% | 8.86% | 6.71% | -5.2% | -3.79% | 1.07% | 20.9% | -0.746% | 2.08% | 5.06% | -25.4%
5 | COc1cccc2c1OCC(NC(=O)NCc1cccs1)C2 (stereo unspecified) | -7.48% | 15.8% | 0.286% | 9.16% | 0.876% | -2.37% | 9.11% | 5.73% | 4.25% | 13% | -6.35%
6 | COc1ccc(C(=O)NS(=O)(=O)c2ccc(C#N)cc2C(F)(F)F)cc1 | -1.41% | -10.8% | 20.6% | 0.998% | 0.472% | 6.41% | -3.06% | 11.2% | -2.46% | -1.24% | -2.1%
7 | O=C(c1cccc2cccnc12)N1CCCN(c2cccnn2)CC1 | -6.9% | 10.4% | -4.23% | 1.47% | 6.37% | 1.9% | 10.8% | 0.652% | 2.86% | 11.8% | -27.3%
8 | Cc1csc(C2CCCN(C(=O)c3cc(Cl)c[nH]3)C2)n1 (stereo unspecified) | -4.24% | 5.41% | -0.992% | 9.99% | -5% | -2% | 3.96% | 19% | 14.3% | 13.6% | -2.75%
9 | CNC(=O)NC(=O)CN1CCC(c2c[nH]c3ccc(OC)cc23)CC1 | -5.27% | 10.7% | -5.74% | 22.2% | 0.292% | 4.69% | 12.4% | 7.02% | 9.29% | 18.5% | -8.18%
10 | O=C(Cc1csc(-c2ccco2)n1)N1CCN(c2cnccn2)CC1 | -3.21% | 13.9% | -1.6% | 4.73% | 0.718% | -1.94% | 17.5% | 13.5% | 11.5% | 22.8% | -30.1%
11 | O=C1NC(c2ccccc2)=N[C@@]12CC[C@@H]1CN(Cc3ccco3)C[C@@H]12 | -0.246% | 5.33% | 1.87% | -5.18% | 2.32% | -47.5% | -0.513% | 4.89% | 2.08% | -5% | -2.32%

Source: ChEMBL document CHEMBL3988442, “University of Dundee, Small-Polar-MMV Screening Library” (2021)
